Among all 200,000 compounds or so, about 18,000 (9%) were called active. The sample holds actives, similar compounds and a random draw of the others, so the mix is not that of the screen. A number with no mark means an inactive call. No stated cut-off is given here; in the data, active means inhibition above about 50%; inactive means the rest.
assay: Leishmania major promastigote growth inhibition, primary screen (AID 1063); conditions: Leishmania major promastigotes, resazurin fluorescence viability; at 10 µM; active compounds read high;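 further: promastigotes grown with compound for 44 hours at 28 °C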

Going from `Cc1nnc(SCc2cccc(Cl)c2)n(N)c1=O` to `COC(=O)c1ccc(CSc2nncn2N)cc1`, the inhibition falls from 9.66% to -3.29%.

First: CN1CCN(S(=O)(=O)c2cccc(C(=O)N3CCc4ccccc43)c2)CC1
Second: O=C(c1cccc(S(=O)(=O)N2CCCC2)c1)N(Cc1ccco1)C1CCS(=O)(=O)C1 (stereo not drawn)
The inhibition of the first is higher: 7% for the first, -2.42% for the second.

First: O=C1CCN(C(=S)NCCc2ccccc2)CC1
Second: S=C(NCCc1ccccc1)N1CCCCC1
The inhibition of the first is lower: -11.3% for the first, -2.11% for the second.

Going from `COc1cccc(NC(=O)CC2C(=O)NCCN2C(=S)Nc2ccc(F)cc2)c1` (stereo not drawn) to `Cc1ccc(C)c(Cn2nnc3c(=O)[nH]c(C(=O)Nc4ccc(F)cc4)nc32)c1`, the inhibition rises from -2.74% to 39%.

First: Fc1cc(Br)ccc1NC(=S)Nc1cccnc1
Second: Fc1ccccc1Cn1cnc(NC(=S)NCCc2ccccc2)n1
The inhibition of the first is higher: 5.1% for the first, -2.69% for the second.

First: O=C(/C=C/c1ccccc1)Oc1coc(CSc2ncccn2)cc1=O
Second: Cc1ccnc(NC(=O)CCC(=O)N(CC(=O)NCc2ccccc2)Cc2ccco2)c1
The inhibition of the first is lower: -7.34% for the first, -5.25% for the second.

Going from `Cc1cccc2cc(CN(Cc3cccs3)C(=S)NCc3ccco3)c(=O)[nH]c12` to `CCc1ccccc1NC(=S)N(CCN1CCCCCC1)Cc1ccco1`, the inhibition falls from 46% to 21.6%.

Going from `COCCCNC(=S)N(Cc1ccccc1)Cc1ccc(F)cc1` to `CN(Cc1ccccc1)Cc1ccccc1F`, the inhibition falls from 9.14% to -3.21%.

Going from `CN1C=CC=C/C1=C1\SC(=S)N(Cc2ccccc2)C1=O` to `Cc1nn(Cc2ccccc2)c(C)c1C(=O)NCCN1C(=O)S/C(=C\c2ccc(F)cc2)C1=O`, the inhibition falls from -0.34% to -6.47%.

Going from `CN(C)C(CNC(=O)c1cccc(C#N)c1)c1ccco1` (stereo not drawn) to `CCn1c(CNC(=O)c2ccco2)nnc1SCC(=O)Nc1cccc(F)c1`, the inhibition falls from 3.86% to -1.95%.

Compared with `COc1cccc2cc(C(C)N(CCCN3CCOCC3)C(=O)Nc3ccc(Cl)cc3)oc12` (stereo not drawn), `O=C(NCCN1CCOCC1)Nc1cccc(Cl)c1` is lower in inhibition: 48.2% for the first, -0.08% for the second.

Compared with `CCOC(=O)N1CCN(C(=O)C2CCN(S(C)(=O)=O)CC2)CC1`, `CCCCNC(=O)N1CCN(S(C)(=O)=O)CC1` is higher in inhibition: -5.19% for the first, -0.76% for the second.

First: CCOC(=O)N1CCN(CCC(=O)Nc2cc(OC)ccc2OC)CC1
Second: COCCC(=O)Nc1ccc2c(c1)CN(C(=O)CCOC)CC2
The inhibition of the first is higher: -3.46% for the first, -5.46% for the second.

Going from `O=[N+]([O-])c1ccc2[nH]c3c(c2c1)CCCC3O` (stereo not drawn) to `COCCn1c(N)c(N(Cc2ccccc2)C(=O)C2CCCCC2)c(=O)[nH]c1=O`, the inhibition falls from -1.72% to -6%.

First: Cc1ccc(C)c(NC(=O)CSc2nnc(Cc3cccn3C)n2-c2ccc(F)cc2)c1
Second: CCn1c(SCC(=O)c2ccc3ccccc3c2)nnc1-c1cccs1
The inhibition of the first is higher: -0.8% for the first, -1.02% for the second.

Compared with `Cc1ccc(C)c(Cn2cnc3c(oc4ccccc43)c2=O)c1`, `COc1cc(C2C(C(=O)Nc3ccccc3OC)=C(C)Nc3ncnn32)ccc1O` (stereo not drawn) is higher in inhibition: -7.39% for the first, -3.99% for the second.

Going from `C=CCOC(=O)C1=C(C)N=C2SCCC(=O)N2C1/C=C/c1ccccc1OC` (stereo not drawn) to `COc1ccc(C2C(C(=O)Nc3ccccc3OC)=C(C)Nc3nnnn32)c(OC)c1` (stereo not drawn), the inhibition rises from 7.43% to 15.1%.

Going from `O=C(CSc1nnc(-c2cccs2)n1-c1ccccc1)N1CCN(C(=O)c2ccco2)CC1` to `Cc1onc(C(=O)NN)c1C(=O)N1CCN(C(c2ccccc2)c2ccccc2)CC1`, the inhibition rises from -10.5% to -5.09%.

First: COC(=O)c1ccc(COC(=O)c2cnccn2)cc1
Second: CN(c1ccccc1)S(=O)(=O)c1ccc(Cl)c(C(=O)OCC(N)=O)c1
The inhibition of the first is lower: -1.35% for the first, -0.01% for the second.

Compared with `COCCNC(=O)CN(C(=O)CCC(=O)Nc1cc(C)on1)c1ccc(C)cc1C`, `C=C(C)C1CC=C(C)/C(=N/NC(=O)CCCNc2cccc(C)c2)C1` (stereo not drawn) is lower in inhibition: 2.39% for the first, -1.55% for the second.

First: O=S1(=O)CCN(Cc2ccccc2Cl)CC1
Second: Cc1cccc(C(=O)NCCCN2CCCC2=O)c1
The inhibition of the first is lower: -4.67% for the first, -4.51% for the second.

Compared with `N#Cc1ccc(CSc2nnc3ccccn23)cc1`, `O=C(Cc1c(F)cccc1Cl)Nc1ccc(-n2cnnn2)cc1` is higher in inhibition: -3.72% for the first, 1% for the second.

First: Cc1ccc(NN=C2C(=O)OC(C)(C)OC2=O)c(C)c1
Second: COc1cc(NS(=O)(=O)c2ccc(NC(=O)CN3C(=O)c4ccccc4C3=O)cc2)ncn1
The inhibition of the first is lower: -4.89% for the first, 4.83% for the second.

Compared with `C=CCNc1scc(-c2ccccc2)[n+]1CC=C`, `CN(C)c1ccc(CNC23CN4CN(CN(C4)C2)C3)cc1` is lower in inhibition: 9.84% for the first, -1.82% for the second.

`c1cnc(NC2C3CC4CC(C3)CC2C4)nc1` (stereo not drawn) gave an inhibition of 27.5%.

With `S=C(Nc1cccc(Br)c1)N1CCn2cccc2C1c1cccnc1` (stereo not drawn) the inhibition was 91.2% (active).
For `S=C(NCCc1ccccc1)N1CCn2cccc2C1c1ccncc1` (stereo not drawn), the inhibition was 81.9% (active).
In the case of `Cc1cc(C)c2[nH]c(=O)c(CN(Cc3ccccc3)C(=S)NCCCN(C)C)cc2c1`, the inhibition is reported as 100% (active).
In the case of `Cc1ccc(NC(=S)N(CCCN2CCCC2)Cc2cccn2Cc2ccc(Cl)cc2)cc1`, the inhibition is reported as 99.7% (active).
With `CCOC(=O)N1CCN(C(=O)C2CCN(Cc3ccc(OC)cc3OC)CC2)CC1` the inhibition was 53.4% (active).
In the case of `Cc1ccc(C)c(NC(=O)CSc2nc3c(oc4ccccc43)c(=O)n2-c2ccccc2)c1`, the inhibition is reported as 97.7% (active).
For `O=C(CSc1nnc(-c2cccs2)n1Cc1ccccc1)N1CCc2ccccc2C1`, the inhibition was 83.6% (active).
With `COc1ccccc1NC(=O)C1=C(C)Nc2nnnn2C1c1cccc(Br)c1` (stereo not drawn) the inhibition was 95.7% (active).
With `Cc1ccc(C)c(N(CC(=O)NCc2ccco2)C(=O)CCC(=O)Nc2ccccn2)c1` the inhibition was 53.3% (active).
For `O=C(NCC1CCN(Cc2ccccc2Cl)CC1)Nc1cccc(Cl)c1`, the inhibition was 76.4% (active).
In the case of `CN(c1ccccc1)S(=O)(=O)c1cccc(NC(=O)Cc2c(F)cccc2Cl)c1`, the inhibition is reported as 98.4% (active).
With `CCN1CCN(CCNC(=O)c2ccc(/C=C3/Sc4ccccc4N(Cc4cccc(C)c4)C3=O)cc2)CC1` the inhibition was 101% (active).
With `N=c1n(CCc2ccccc2)c2ccccc2n1Cc1ccccc1F` the inhibition was 97.3% (active).
In the case of `CN(C)c1ccc(CNC2C3CC4CC(C3)CC2C4)cc1` (stereo not drawn), the inhibition is reported as 75.6% (active).

— PubChem BioAssay AID1063 (University of Pittsburgh Molecular Library Screening Center, 2008)
